According to PubChem BioAssay (EPA / NIEHS):
Inconclusive results are not listed. Active and inactive are the calls of the source. How the source made its calls, unless noted: active means hit-call score of the fitted dose curve at least 0.9, where 1 is the maximum; inactive means score below 0.9.

How the values were obtained:
[1] = CCTE_Harrill_HTTr_Viability_MCF7: CCTE's 6-hour Cell Viability Assessment for the High-Throughput Transcriptomics (HTTr) Platform, in MCF-7 cells cultured in DMEM + 10% fetal bovine serum, Harrill Lab (AID 2284010)
Outline: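 Cells were dosed with chemicals in an eight-point dilution series, imaged 6 hours later for propidium iodide uptake, and the endpoint was analyzed by bidirectional fitting against DMSO as negative control.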

[2] = CCTE_Harrill_HTTr_Apoptosis_MCF7: CCTE's 6-hour Apoptosis Assessment for the High-Throughput Transcriptomics (HTTr) Platform, in MCF-7 cells cultured in DMEM + 10% fetal bovine serum, Harrill Lab (AID 2284011)
Outline: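 MCF-7 cells in DMEM + 10% fetal bovine serum were exposed to chemicals for 6 hours over an eight-point dilution series. Caspase-3/7 activation was imaged by high content imaging with CellEvent Caspase 3/7 Green; bidirectional fitting used DMSO as baseline.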

[3] = CCTE_Harrill_HTTr_CellCount_MCF7: CCTE's Cell Proliferation Assessment for the High-Throughput Transcriptomics (HTTr) Platform, Harrill Lab (AID 2284012; active means hit-call score of the fitted dose curve at least 0.9, where 1 is the maximum;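 further: count of Hoechst-stained nuclei per well by high-content imaging in MCF-7 cells; cells exposed to compound for six hours; intended direction is loss of nuclei count meaning fewer cells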)
Outline: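 Chemicals in eight-point dilution series are added to MCF-7 cells for six hours, nuclei are stained with Hoechst and imaged, and per-well nuclei counts are fitted in both directions relative to DMSO controls.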

Compound | outcome [1] | outcome [2] | outcome [3]
Cc1ncc(C[n+]2csc(CCO)c2C)c(N)n1 | inactive | inactive | inactive
CCOC(=O)[C@@H](C)Oc1ccc(Oc2cnc3cc(Cl)ccc3n2)cc1 | inactive | inactive | 
CCC(=O)O[C@H]1[C@H](O[C@@H]2[C@@H](C)[C@H](O[C@H]3C[C@@](C)(OC)[C@@H](O)[C@H](C)O3)[C@@H](C)C(=O)O[C@H](CC)[C@@](C)(O)[C@H](O)[C@@H](C)C(=O)[C@H](C)C[C@@]2(C)O)O[C@H](C)C[C@@H]1N(C)C | inactive | inactive | inactive
CCOCCOC(=O)C=Cc1ccc(OC)cc1 | inactive | inactive | inactive
O=c1cc(-c2ccccc2)oc2c1ccc1ccccc12 | inactive | inactive | inactive
OCCS | inactive | inactive | inactive
CC(CC(C)(C)C)CC(C)(C)C | inactive | inactive | inactive
CCCCCCCCCCCC[N+](C)(C)[O-] | inactive | inactive | 
CCCCc1nc(Cl)c(CO)n1Cc1ccc(-c2ccccc2-c2nnn[nH]2)cc1 | inactive | inactive | inactive
Clc1ccc(-c2nc3sccn3c2/C=N/OCc2ccc(Cl)c(Cl)c2)cc1 | inactive | inactive | 
CC(=CC(C)(C)C)CC(C)(C)C | inactive | inactive | inactive
CC(=O)c1cccc2ccccc12 | inactive | inactive | 
OCCC1CCCCN1 (stereo unspecified) | inactive | inactive | 
CCOC(=O)c1ccccc1C(=O)O | inactive | inactive | 
